Experimental data from the supplement of paper PMC6555819.

Tested on: VDR:RXRa (NR concentration 270 nM, RXRa partner concentration 90 nM)
Assay: PBM binding z-score (relative to random genomic background probes); higher = stronger binding; sequences stand for … in GC…GCGATTGACAGCGTAGAATGAAGG
Experimental: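 Protein-binding microarray (Agilent 4x180K custom design, double-stranded 60-nt probes: 5' GC cap, 34-nt variable region, 24-nt constant primer region; full probe sequence given). Purified or IVT nuclear receptor:RXRα heterodimers (3:1 NR:RXRα, mostly 270:90 nM) or homodimers were incubated for 1 h in PBS with 2% milk and no ligand, then detected with Alexa488 antibodies. Fluorescence from o1-orientation probes (~5 replicates averaged) was converted to z-scores against 500 random hg19 background probes. Variable regions are seed direct-repeat (DR0–DR5) sites, all their single-nucleotide variants and half-site ablations.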

Sequence | PBM binding z-score
CGTCCAAGGTCAAAGGGCAGTGAAGAGATGACGG | 4.65
TCTTGTACATCAAGCAGGTTAAGAAAGCCTGAGT | 0.528
CAAACTAGGTCCCCGGAAGGTCAAAGTCCGCATG | 3.23
TCATATAGGTAAAGGCGAAAGTCGAACGATATGA | 0.324
CCTGCTAGGTCAATGGTCAACTAAAGCAGCTCGC | 1.25
CAAACTAGGTCCCAGAGGTCAAAGTCCGTGCGTA | 5.88
AGAACGAGGGCAATGACTTGATAGCACGGGTGGC | 0.34
ATCAAAAGGTCGACGAGGTGAGTATACACCGTTT | 5.4
GGAACGAGTGCATTCGAGTTGATAGCATGGCGAT | 2.95
GGAACGAGGGCCAGTTGATAGCAGAGTTTGATGG | -0.702
GCGTGTAGATCAAGGTTAAGAAAGACTAAGCTAA | 0.0899
CTACCAAGGTGAACAAGGACGTTGATTACTATTC | 3.82
GATACAGGGTCGAGGCCAGAGTACGCGTATTGAT | 1.41
ACTATTAGTTGACTTAGGGCAGCCGATACGACGC | 0.0476
TCTTGTTGGTCAAAGGTCACACACTCGAAATGCG | 5.23
TCTCGGAGGACACGCAAGGTCAGAGCTCGACATC | 2.45
AATTACGGGTCAACGAGGTTATAGCACGCGTATA | 7.73
AATACAGGGTCACTAGGCCAGACTAGGTACGAAT | 4.22
ACTTACGGGTCAACGAGGTAATAGCACGCGTATA | 6.51
TCATATAGGTAATACAGGTGAAAATCGGCATCTA | 1.32

Sequence | PBM binding z-score
TCATATAGATAAATGCTAGGTGAAAGTCCGATCT | 0.736
CCTATTAGTTGACCATAAGGTCAACCGAAGCTCG | 3.95
CGAACTAGGTCAAGGACAGAGAATCTCCGCACGC | 1.02
CAGCCTAGGTCAGGGCCAGTAAAGGAGGAACGTT | 0.0313
GCGACTGCGGCATCAGCAGGTTACCATAACTTAA | -0.5
CATACAGGGTTAGCTAGGCCAGAGTAGGGACGGC | 0.398
CTACCAAGGTGAACAAGGCCGTTGATTACTATTC | 3.58
TCTTGTAGAACAGCAGGTTAAGAAAGCTGGCCAA | 0.0158
ATACCAAGGTGATCGTGAGCTCGTTGATACTAAC | -0.0163
TAGCCTAGGTCATTGGGTCAGTATAGTACGCATC | 4.26
TCTAGCAGGCCAGAGGGTCACACAAGAGGTACGG | 2.26
AGAATGAGGTTATTAAGATCAGTGAATTGCGGTC | 2.5
CCAGACAGGTGAGAGGTAACTCAGTCTGGTACGC | -0.0647
ATACCTAGGTGATCGTGAGGTCGTTGATACTAAC | 2.66
CGTCAAAGTTAAACTAAGGTAACGTAAAGCACGC | 0.371
CATACAGGGTCAGCTAGGCCAGACTAGGGACGGC | 3.86
TCTAGCATGCCAGAGGGTCACTCAAGAGGTACGG | 1.46
TCTTCTAGGTCAACGATGGTCAGCTAATCTGCTA | 2.41
TGTATTAGTTGATTAGGGCAACCGAAACAGCGGA | 0.00753
TCTGCTAGGTCAACGCTGGTCAGCTAATCTGCTA | 1.36
